MEKK3 PB1 HTS: modulators (inhibitors or enhancers) of MEK5 binding to human MEKK3 PB1 domain; Q99759; bead-based flow cytometry, Alexa488-MEK5 binding to MEKK3; actives lie on both sides; 0 = blocked by unlabeled MEK5, 100 = vehicle; binding response (% of control), % at 10 µM; hit rate 1.4% among 290,000;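 active = binding response more than 3 SD above or below the average of its plate-row segment, actives on both sides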;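 also: Alexa488 bead fluorescence after subtracting the streptavidin-only scavenger bead signal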
MEKK2 mut-MEK5: signal of MEK5 binding to mutant human MEKK2 PB1 domain | percent response, % at 10 µM | AID 1530 | hit rate 0.35% among 290,000 | bead flow cytometry, Alexa488-MEK5 binding to MEKK2 mutant; in the data active = percent response above about 24%, passing the limit was not always enough
ABCB6 inh 2: inhibitors of human ABC transporter ABCB6; Q9NP58; K562-ABCB6 porphyrin accumulation, flow cytometry, 1 h; hits give low values; fluorescence ratio to DMSO, % at 10 µM; hit rate 0.19% among 360,000; AID 602162;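 active = fluorescence ratio to DMSO below 75%, the collection mean minus 3 SD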;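 also: signal is porphyrin accumulated inside mitochondria; 100% equals median channel fluorescence of DMSO control wells; lower ratio means ABCB6 inhibition with less porphyrin fluorescence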
CRFBP-R2 agonist: agonists of human CRF-binding protein/CRF-R2 receptor complex; HEK293 CRF-R2/CRF-BP, calcium dye fluorescence (FLIPR); percent of saturating CRF peptide response; AID 588473; activation, % at 13.2 µM; hit rate 0.46% among 350,000;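 active = activation of at least 50%, plus an integration ratio under a set limit after plate pattern correction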;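 also: plate controls were neutral control wells without compound for no effect and CRF at EC100 for full effect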
MEKK2wt PB1 HTS: raises or lowers MEK5 binding to wildtype human MEKK2 PB1 domain. Q9Y2U5. bead flow cytometry, Alexa488-MEK5 binding to MEKK2 WT; actives lie on both sides. binding response (% of control), % at 10 µM. hit rate 1.1% among 290,000; in the data active = binding response below about 67% or above about 130%
CRFR2-BP antag: blocks CRF-induced signaling of the CRF-BP/CRF-R2 complex; inhibition, % at 11.8 µM; HEK293 CRF-R2/CRF-BP, CRF-induced calcium fluorescence; hit rate 0.59% among 350,000;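 active = inhibition of the ligand-induced calcium signal above about 50% at the single tested concentration, limit read from the data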
MEKK2wt confirm: raises or lowers MEK5 binding to wildtype human MEKK2, retest; shares compounds with MEKK3 PB1 HTS; bead flow cytometry, Alexa488-MEK5 binding to MEKK2 WT; actives lie on both sides; binding response (% of control), % at 10 µM; hit rate 2.4% among 5,900; AID 1892; in the data active = binding response below about 16% or above about 210%; inactive = in between
MEKK2mut-MEK5: signal of MEK5 binding to mutant human MEKK2, retest; shares compounds with MEKK3 PB1 HTS; bead flow cytometry, Alexa488-MEK5 binding to MEKK2 mutant; percent response, % at 10 µM; hit rate 2% among 5,900; AID 1893; in the data active = percent response mostly above about 71%, no sharp cut-off; inactive = mostly below about 38%;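 also: higher means compound restores mutant binding toward wildtype level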
MEKK3 confirm: MEKK3-MEK5 PB1 inhibition, single concentration confirmation; hit rate 1.8% among 5,900; bead flow cytometry, Alexa488-MEK5 binding to MEKK3; hits give low values; shares compounds with MEKK3 PB1 HTS; binding response (% of control), % at 10 µM; AID 1894;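 active = binding response below 72% of control, or above a set upper limit, though filed actives all read lower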;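 also: 100% = DMSO only wells and 0% = binding blocked by excess unlabeled MEK5; lower values mean stronger disruption of MEK5 binding to MEKK3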
Active calls of the source: *; . = not tested or not shown; [ ] = dose if it differs, or a comment. The list is not random: actives were taken first. Their share in the collection is about 2.9%.

SMILES | MEKK3 PB1 HTS | MEKK2 mut-MEK5 | ABCB6 inh 2 | CRFBP-R2 agonist | MEKK2wt PB1 HTS | CRFR2-BP antag | MEKK2wt confirm | MEKK2mut-MEK5 | MEKK3 confirm
CN1C(=O)C(CC(=O)N2CCN(C(c3ccccc3)c3ccccc3)CC2)N(C)C1=O (stereo not given) | 1.0*[inhibitor] | -17 | 92 | 0 | 1.0*[inhibitor] | 31 | 105 | 2 | 102
COCCNC(=O)Cn1ccc2cc(S(=O)(=O)N3CCCCCC3)ccc21 | 99 | 1 | 94 | 0 | 103 | -3 | . | . | .
CC1(C)C(=O)C2(CCCCC2)C(=O)OC1c1cccn1-c1ccc([N+](=O)[O-])cc1 (stereo not given) | 133* | 0 | 100 | 26 | 107 | -86 | 103 | 3 | 101
CCOC(=O)c1cc(NC(=O)c2ccco2)ccc1N1CCOCC1 | 27*[inhibitor] | -22 | 96 | -1 | 35*[inhibitor] | -8 | 111 | 8 | 109
O=C(CCNC(=O)c1ccccc1)Nc1ccc(F)c(Cl)c1 | 138* | 1 | 100 | 0 | 108 | 6 | 103 | 5 | 102
COc1c(C(=O)Nc2nnc(C3CC3)s2)csc1Cl | 106 | 10 | 93 | -2 | 114 | -16 | . | . | .
O=C(CSc1ncnc2scc(-c3ccccc3)c12)Nc1ccc(C(=O)O)cc1 | 94 | -7 | 96 | 1 | 94 | 3 | . | . | .
Cc1ccc(SCCC(=O)OCC(=O)NCC2CCCCC2)cc1 | 100 | 4 | 92 | -2 | 98 | -19 | . | . | .
Cc1cn([C@H]2C[C@H](O)[C@@H](CCC(=O)NCCN3CCCCC3)O2)c(=O)[nH]c1=O | . | . | 106 | -1 | . | -9 | . | . | .
Cc1cccc(C(=O)NNC(=O)c2ccc(Br)cc2)c1 | 100 | -8 | 98 | -5 | 100 | -5 | . | . | .
COCCN1CCC(CNCc2cn(-c3cc(C)ccc3C)nc2-c2ccccc2)C1 (stereo not given) | 107 | 9 | 108 | 5 | 163* | 5 | 173 | 41 | 111
COc1ccc2oc(C(=O)OCC(=O)NC3CCCCC3)c(C)c2c1 | . | . | 92 | 1 | . | -6 | . | . | .
Cc1cccc(C(=O)Oc2ccc(/C=N/NC(=O)c3ccccc3O)cc2)c1 | 102 | 1 | 101 | 3 | 107 | 5 | . | . | .
O=C(Nc1cccc(S(=O)(=O)N2CCCCC2)c1)Nc1ccc(Cl)cc1Cl | 153* | 3 | 98 | 0 | 141* | -2 | 126 | 10 | 105
CCOC(=O)c1ccc(NC(=S)N(CCCN2CCCC(C)C2)Cc2cccs2)cc1 (stereo not given) | 103 | 13 | 96 | 1 | 142* | -20 | 119 | 6 | 100
Cc1ccc(C2N(C)c3ccccc3-c3nc4ccccc4n32)o1 (stereo not given) | 99 | 2 | 99 | 0 | 95 | 20 | . | . | .
COc1cc(/C=c2\sc3nc(=O)c(-c4ccccc4)nn3c2=O)ccc1OCCC(C)C | 140* | -1 | 97 | 44 | 97 | -56 | 99 | 1 | 103
COc1ccc(OCCCC(=O)OCC(=O)NNC(=O)c2ccc([N+](=O)[O-])cc2)cc1 | . | . | 93 | -1 | . | 3 | . | . | .
CCN1C(c2ccccc2)=C(c2ccccc2)S/C1=C/C=C1\SC(=S)N(C)C1=O | 37*[inhibitor] | -15 | 190 | 2 | -7.0* | -14 | 29 | -20 | 51*
Cc1nc2nc(C)c(NS(=O)(=O)c3ccc(C4CCCCC4)cc3)c(=O)n2[nH]1 | 103 | -5 | 96 | 0 | 99 | 19 | . | . | .
CC(C)c1ccc(NC2CCCN(C(=O)CCN3CCCCO3)C2)cc1 (stereo not given) | 100 | 9 | 96 | 0 | 104 | -1 | . | . | .
O=C(Nc1ccc(F)cc1)c1cccnc1NCCc1ccccc1 | 142* | 1 | 86 | 0 | 112 | -10 | 100 | -6 | 103
S=c1[nH]c2ccc3ccccc3c2[nH]1 | 97 | -2 | 101 | 0 | 93 | -16 | . | . | .
CCCCN(C)CCNC(=O)C(=O)c1c(C)[nH]c2ccccc12 | 75*[inhibitor] | -4 | 101 | -1 | 84 | 7 | 99 | -4 | 101
COc1ccc(OCC(=O)N(Cc2sccc2C)C2CCS(=O)(=O)C2)cc1 (stereo not given) | 99 | 1 | 102 | -1 | 101 | 5 | . | . | .
SMILES | MEKK3 PB1 HTS | MEKK2 mut-MEK5 | ABCB6 inh 2 | CRFBP-R2 agonist | MEKK2wt PB1 HTS | CRFR2-BP antag | MEKK2wt confirm | MEKK2mut-MEK5 | MEKK3 confirm
O=C(Nc1ccccn1)c1cc2cc([N+](=O)[O-])ccc2s1 | 106 | 79* | 109 | 2 | 103 | 13 | 105 | 8 | 106
OC(CNCCc1ccccc1)COc1ccc(OCC(O)CNCCc2ccccc2)cc1 (stereo not given) | 98 | 40 | 101 | 0 | 172* | -26 | 172 | 39 | 107
COc1cc(NC(=O)CN(C)Cc2cccc(F)c2)c(C)cc1[N+](=O)[O-] | 128* | 0 | 96 | 2 | 112 | 2 | 104 | -2 | 104
CCCNC(=O)c1nnsc1S(=O)c1ccc(Cl)cc1 (stereo not given) | 111 | -1 | 105 | 1 | 107 | 32 | . | . | .
COC(=O)C1=C(N)Oc2cc(C)[nH]c(=O)c2C1c1ccccc1OC (stereo not given) | 79 | -19 | 91 | 2 | 83 | 3 | . | . | .
CCc1cccc2c(C(=O)C(F)(F)F)cn(CC(=O)NCC3CCCO3)c12 (stereo not given) | 105 | 4 | 106 | 0 | 107 | -22 | . | . | .
Cc1ccc(C(=O)CCC(=O)Nc2cccc(C)c2)cc1 | 107 | 0 | 98 | 8 | 104 | -12 | . | . | .
CN(C)CCCN(C(=O)c1cccs1)c1nc(-c2ccccc2)cs1 | 101 | 5 | 100 | 0 | 147* | -17 | 138 | 19 | 109
CCc1cc2cc(C)cc(C)c2nc1Cl | 138* | 5 | 99 | 0 | 123 | -9 | 95 | -28 | 98
O=S(=O)(NCCCCCNS(=O)(=O)c1c(F)cccc1F)c1ccc2c(c1)OCCO2 | . | . | 108 | -1 | . | -1 | . | . | .
CCC1(C)Cc2c(C#N)c(N)sc(=S)c2CO1 (stereo not given) | 95 | -5 | 103 | 3 | 60*[inhibitor] | 5 | 82 | -10 | 98
O=C(NCCc1ccc(Cl)cc1Cl)c1cncc(Br)c1 | 100 | 3 | 88 | -1 | 103 | -12 | . | . | .
CC1CC(C)(C)CC2(C1)NC(=O)N(CC(=O)N(Cc1ccccc1)c1ccccc1)C2=O (stereo not given) | . | . | 97 | 1 | . | 5 | . | . | .
O=C(C1CC(=O)N(C2CCCC2)C1)N1CCN(c2cccc(Cl)c2)CC1 (stereo not given) | 101 | 5 | 106 | -11 | 107 | 32 | . | . | .
CCCOc1cccc(C(=O)NC(=S)Nc2ccc(N3CCN(C)CC3)cc2)c1 | 103 | 46 | 96 | -1 | 152* | -18 | 147 | 12 | 106

Screening data deposited in PubChem by several laboratories.
